The results in this text go back to PubChem BioAssay AID709 (SRMLSC, 2007).

The whole screen tested about 65,000 compounds, of which about 3,600 (5.5%) were called active.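 Rule for the calls: active = at 10 µM, mean starting fluorescence two-fold or more over control wells; inactive = the rest.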 The list comes from a sample in which actives are over-represented; it also holds similar structures and randomly drawn compounds.

The assay in a line: intrinsic fluorescence of library compounds, ex339/em460 – biochemical, MLSMR library, data from DPM-DC assay, artefact control, profiling panel (AID 709).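 Note: signal is the first read of a kinetic run.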 The conditions noted are these: compound autofluorescence, ex339/em460 nm, NADH buffer; at 10 µM; active compounds read high; 1 = no-compound wells, NADH background.
With `C=C(Br)Cn1c(CCCC)nc2ccccc21`, the fluorescence fold increase is 1.05 (inactive). `CN(C(=O)c1ccno1)c1nnc(-c2cccnc2)s1`: the fluorescence fold increase was 1.68 (inactive). Take `CSc1ccc(-c2c(C#N)c(N)nc3c2c(C)nn3-c2ccccc2)cc1`: the fluorescence fold increase is 3.9 (active). In the case of `Cc1nn2c3cc(N4CCOCC4)ccc3nc2c2ccccc12`, the fluorescence fold increase was 1.11 (inactive). Consider `COc1cc(OC)cc(C(=O)Nc2ncc3c(n2)CC(C)(C)CC3=O)c1`, for which the fluorescence fold increase is 1.1 (inactive). For the compound `CCCS(=O)(=O)N1CCCC(C(=O)N2CCN(c3ccccc3)CC2)C1` (stereo unspecified), the fluorescence fold increase is 1.11 (inactive). Regarding `Cn1c2c(c(=O)n(C)c1=O)C(c1ccc(O)cc1)Nc1ccccc1O2` (stereo unspecified), the fluorescence fold increase was 1.08 (inactive). `CCOC(=O)CSc1nnc(NC(=O)c2cccc(S(=O)(=O)N3CCCC3)c2)s1`: the fluorescence fold increase is 1.07 (inactive).

Turning to `COc1ccc2oc(=O)c(C(=O)N3CCCc4ccccc43)cc2c1`, the fluorescence fold increase was 1.09 (inactive).

For `CCOC(=O)c1sc2nc(CSCC(=O)OCc3ccc(C(=O)OC)o3)[nH]c(=O)c2c1C`, the fluorescence fold increase is 1.46 (inactive). In the case of `CCOC(=O)c1cc(NC(=O)SCC(=O)O)c(C)nc1C` it was 1.15 (inactive); in that of `CSc1nc(N)c(C#N)c(-c2ccccc2Cl)c1C#N`, 1.19 (inactive). For the compound `Cc1nnc(SCC(=O)NCc2ccccc2)s1`, the fluorescence fold increase was 1.06 (inactive).

`COCCCn1c(CCC(=O)O)ccc1-c1ccc(F)cc1`: the fluorescence fold increase was 3.84 (active). On to `COC(=O)C1=C(C)N(C)C(C)=C(C(=O)OC)C1c1cccc(Br)c1`, for which the fluorescence fold increase is 1.12 (inactive).

For the compound `C=CCSc1nc2c(c(=O)[nH]1)C(C(C)C)C(C#N)=C(N)O2` (stereo unspecified), the fluorescence fold increase is 1.06 (inactive). `O=c1[nH]c(-c2ccccc2)c(-c2ccccc2)[nH]1`: the fluorescence fold increase is 3.71 (active).

On to `CCCCOC(=O)c1ccc(N2C(=O)CC(N3CCN(C/C=C/c4ccccc4)CC3)C2=O)cc1` (stereo unspecified), for which the fluorescence fold increase is 1.12 (inactive). For the compound `CCOC(=O)c1ccc(COC(=O)c2cc(=O)[nH]c3ccccc23)o1`, the fluorescence fold increase is 2.1 (active). In the case of `CC1=Nn2c(nnc2-c2ccccc2)SC1`, the fluorescence fold increase is 1 (inactive). Take `Fc1cc(F)c2nc(N3CCOCC3)sc2c1`: the fluorescence fold increase is 1.07 (inactive). On to `CC(C)(C)NC(=O)C(c1ccco1)N(Cc1ccc2c(c1)OCO2)C(=O)Cn1nnc2ccccc21` (stereo unspecified), for which the fluorescence fold increase is 1.1 (inactive). In the case of `Cc1ccc(S(=O)(=O)NCc2nc3ccccc3c(=O)n2N)cc1` it was 1.1 (inactive); in that of `Cn1c(Cc2csc(N)n2)nnc1SC/C=C/c1ccccc1`, 1.1 (inactive).

Turning to `CN(C(=O)COc1ccccc1)c1nnc(-c2ccncc2)s1`, the fluorescence fold increase was 5 (active).

As to `COc1ccc(OCc2ccc(-c3nc4ccccc4c(=O)n3N)o2)cc1`, the fluorescence fold increase is 1.1 (inactive). On to `Cn1cccc1Cc1nnc(SCC(=O)NCCc2ccccc2)n1-c1ccc(F)cc1`, for which the fluorescence fold increase is 1.12 (inactive). In the case of `COC(=O)c1c(NC(=O)c2cccs2)sc2c1CCCC2` it was 2.23 (active); in that of `CCn1ncc(C2=NOC(C(=O)N3CCN(c4ccccc4)CC3)C2)c1C` (stereo unspecified), 1.14 (inactive); in that of `COc1ccc(-n2c(C)nc3c(cnn3-c3ccccc3)c2=O)cc1`, 1.1 (inactive). With `O=S(=O)(Nc1ccc2nc(-c3ccco3)[nH]c2c1)c1ccccc1`, the fluorescence fold increase is 2.12 (active). `O=C(O)C1CCCCC1C(=O)Nc1ccc(Cl)cc1` (stereo unspecified): the fluorescence fold increase was 1.08 (inactive). With `CCC(=O)Nc1nc(OC)cc(OC)n1`, the fluorescence fold increase is 1.16 (inactive).

Regarding `CS(=O)(=O)NCc1ccc(C(=O)NCc2ccccc2)cc1`, the fluorescence fold increase was 1.04 (inactive). In the case of `c1coc(-c2nc3nc4ccccc4n3nc2-c2ccco2)c1` it was 0.92 (inactive); in that of `CCOC(=O)CCc1c(C)c2ccc(OCc3nn[nH]n3)c(C)c2oc1=O`, 3.81 (active). For the compound `CC(C)(C)n1nnc(CCc2nnn(C(C)(C)C)n2)n1`, the fluorescence fold increase is 1.09 (inactive). In the case of `NC(=NC(=O)c1ccccc1)C1=C(O)CCC1=O` it was 1.14 (inactive); in that of `COc1ccc(C2CC(=O)C=C(NCC3CCCO3)C2)cc1` (stereo unspecified), 1.07 (inactive); in that of `Cc1cc(C)cc(N(CC(=O)Nc2c(C)n(C)n(-c3ccccc3)c2=O)S(C)(=O)=O)c1`, 1.04 (inactive).

Turning to `Fc1ccc(-c2nnc3sc(-c4ccc5c(c4)OCO5)nn23)cc1`, the fluorescence fold increase was 2.05 (active). As for `COC(=O)c1sc(NC(=O)c2csc3c2CCCC3)nc1C`, the fluorescence fold increase was 1.25 (inactive). For `CCCc1cc(=O)oc2c(C)c(O)c(CN3CCCCC3)cc12`, the fluorescence fold increase is 2.34 (active). In the case of `COc1ccc2oc(=O)c(C(=O)N3CCN(c4ccccc4F)CC3)cc2c1` it was 1.41 (inactive). `Cc1ccc(C(=O)Nc2ccc3c(c2)OCO3)cc1S(=O)(=O)N1CCCCC1`: the fluorescence fold increase was 1.08 (inactive). Regarding `CCOC(=O)c1oc2ccccc2c1NC(=O)c1cccs1`, the fluorescence fold increase is 1.25 (inactive). Turning to `CCOc1ccc(C(CC(=O)O)NC(=O)COc2ccccc2)cc1` (stereo unspecified), the fluorescence fold increase was 1.07 (inactive).

As for `CCOc1ccccc1C1C(C(=O)OC)=CN(C)C=C1C(=O)OC`, the fluorescence fold increase is 4.81 (active).

As to `COc1ccc(C2C(C(=O)N3CCN(c4ccc(OC)cc4)CC3)c3ccccc3C(=O)N2C)cc1` (stereo unspecified), the fluorescence fold increase is 1.12 (inactive). Regarding `CCOC(=O)c1[nH]c2ccc(OC)cc2c1NC(=O)N1CCOCC1`, the fluorescence fold increase was 3.83 (active). With `COc1ccc(-n2ncc3c(N4CCCc5ccccc54)ncnc32)cc1`, the fluorescence fold increase is 2.48 (active). With `CCOc1c(OC)cc(C2C(C#N)=C(N)Oc3n[nH]c(-c4ccncc4)c32)cc1OC` (stereo unspecified), the fluorescence fold increase was 1.13 (inactive). Take `Cc1ccc(S(=O)(=O)C(C#N)c2nc3ccccc3nc2N2CCCC2)cc1C` (stereo unspecified): the fluorescence fold increase was 2.44 (active). `Cc1cc(C)c2c(c1)c(C)cc1nnc(SCC(=O)NCc3ccco3)n12`: the fluorescence fold increase is 1.45 (inactive). In the case of `COc1ccc(-c2noc(-c3cccc(OC)c3OC)n2)cc1OC` it was 1.12 (inactive). As to `COc1ccc(OC)c2sc(NC(=O)C3COc4ccccc4O3)nc12` (stereo unspecified), the fluorescence fold increase is 1.19 (inactive). As to `c1ccc(CSc2nnc(-c3ccco3)n2Cc2ccccc2)cc1`, the fluorescence fold increase was 1.15 (inactive). Take `Cc1ccc(-n2ncc3c(N4CCN(c5ccc(F)cc5)CC4)ncnc32)c(C)c1`: the fluorescence fold increase was 1 (inactive). With `COc1ccc(CSc2nc(N3CCOCC3)c3c(c2C#N)CC(C)(C)OC3)cc1`, the fluorescence fold increase is 1.08 (inactive). With `CC(C)Cn1c(N)c(C(=O)NCc2cccs2)c2nc3ccccc3nc21`, the fluorescence fold increase was 3.03 (active). Regarding `COc1ccc(CNC(=O)c2cc3c(=O)n4ccccc4nc3n(CC3CCCO3)c2=N)cc1` (stereo unspecified), the fluorescence fold increase was 1.91 (inactive). Take `O=P(O)(CP(=O)(c1ccccc1)c1ccccc1)c1ccccc1`: the fluorescence fold increase was 1.13 (inactive). `CCOC(=O)c1cc2occc2n1CC(=O)NC1CCC(C)CC1` (stereo unspecified): the fluorescence fold increase is 1.03 (inactive). In the case of `CCOC(=O)N1CCN(C(=O)CNC(=O)Cc2ccc(Cl)cc2)CC1` it was 1.08 (inactive); in that of `COc1cc(NC(=O)N2CCOCC2)cc(OC)c1`, 1.07 (inactive).

`CC(C)CCNC(=O)C1CCCN(S(=O)(=O)c2ccc(F)cc2)C1` (stereo unspecified): the fluorescence fold increase is 1.06 (inactive). Turning to `O=c1[nH]nc(Cc2ccccn2)c2ccccc12`, the fluorescence fold increase was 1.07 (inactive). For `C/C(O)=C\c1nc(=O)c2c(C)cc(C)nc2n1-c1ccccc1`, the fluorescence fold increase was 1.08 (inactive). For the compound `CC12CN3CC(C)(CN(C1)C3c1ccc(Cl)cc1Cl)C2=O` (stereo unspecified), the fluorescence fold increase is 1.04 (inactive). In the case of `CC(=O)Nn1cc2c(=O)n(C)c(=O)n(C)c2c1` it was 1.03 (inactive); in that of `Cc1ccccc1NC(=O)Cc1nnc(SCC(=O)N2CCN(c3ccccc3)CC2)n1C`, 1 (inactive); in that of `C=CCc1cccc2cc(C(=O)N3CCN(C(=O)OCC)CC3)c(=O)oc12`, 1.17 (inactive). In the case of `Cc1cc(N2C(=O)c3ccc(C(=O)NCc4ccccc4)cc3C2=O)no1` it was 1.1 (inactive).

For `COc1ccc(CC(=O)Nc2ccc(-c3nnc(-c4ccc(C)cc4)o3)cc2)cc1`, the fluorescence fold increase was 2.89 (active). Take `O=C(O)C1CCN(S(=O)(=O)N2CCOCC2)CC1`: the fluorescence fold increase is 1.1 (inactive). Consider `COc1cccc(-n2cc3c(c2-c2ccccc2)c(=O)n(C)c(=O)n3C)c1`, for which the fluorescence fold increase is 2.35 (active).

For `Cn1c(-c2ccco2)nc2cc3ccccc3cc21`, the fluorescence fold increase was 4.72 (active). For the compound `Cc1cccc(NC(=O)CN2CCCN(S(=O)(=O)c3ccc(Br)s3)CC2)c1`, the fluorescence fold increase is 1.1 (inactive).

For `O=C(Oc1ccc(-c2nc(-c3ccccn3)no2)cc1)c1ccccc1`, the fluorescence fold increase was 1.09 (inactive).

With `O=S(=O)(c1cccc(S(=O)(=O)N2CCC(n3nnc4ccccc43)CC2)c1)N1CCCCC1`, the fluorescence fold increase was 1.05 (inactive).

Take `COc1cccc(N2CCN(C3CC(=O)N(c4ccc(Cl)cc4)C3=O)CC2)c1` (stereo unspecified): the fluorescence fold increase is 1.12 (inactive). For `CC1(C)Cc2cccc(OCC(=O)Nc3nccs3)c2O1`, the fluorescence fold increase is 1.08 (inactive). As for `CC(C)C1N=C2c3ccccc3N=C(SCC(=O)c3ccc(O)c(O)c3)N2C1=O` (stereo unspecified), the fluorescence fold increase is 1.21 (inactive). Regarding `c1ccc(COc2nsnc2N2CCOCC2)cc1`, the fluorescence fold increase was 1.12 (inactive). Take `CS(=O)(=O)N(CC(=O)NCc1ccco1)c1ccc2c(c1)OCO2`: the fluorescence fold increase is 1.14 (inactive). In the case of `CCCOC(=O)Nc1sc2c(c1C(=O)OCC)CCC2` it was 1.1 (inactive). Take `CCCCOc1ccccc1/C=c1/sc2nc(-c3oc4ccccc4c3C)nn2c1=O`: the fluorescence fold increase was 1.1 (inactive).

`Cc1ccccc1S(=O)(=O)Cc1ccc(C(=O)NCCN2CCCCC2C)o1` (stereo unspecified): the fluorescence fold increase was 1.1 (inactive). On to `CCN(CC)c1ccc2oc(=O)c(C)nc2c1`, for which the fluorescence fold increase was 0.59 (inactive). Consider `O=C(Nc1cccc(NC(=O)N2CCN(c3ccccc3)CC2)c1)N1CCN(c2ccccc2)CC1`, for which the fluorescence fold increase is 1.06 (inactive). For the compound `CCc1cc(=O)oc2cc(C)cc(OC(C)C(=O)O)c12` (stereo unspecified), the fluorescence fold increase is 3.78 (active). As to `C=CCSc1nc2ccccc2[nH]1`, the fluorescence fold increase is 1.11 (inactive). For `Cc1ccc(OCCCC(=O)N2CCOCC2)c(C)c1`, the fluorescence fold increase is 1.13 (inactive). With `CCOC(=O)Cc1c(C)nc2c(C#N)c(C)nn2c1C`, the fluorescence fold increase is 3.62 (active). `COc1cc(NS(=O)(=O)c2ccccc2)ccc1-n1nc(C)cc1C`: the fluorescence fold increase was 1.12 (inactive). As for `C=CCN(CC=C)C(=O)CN1C(=O)c2ccccc2C1=O`, the fluorescence fold increase is 1.04 (inactive).

Take `CSc1nnc(CNC(=O)c2ccccc2)n1-c1ccc(F)cc1`: the fluorescence fold increase is 1.11 (inactive). In the case of `CC1(C)C(=O)Nc2ccccc2N1C(=O)COC(=O)Cn1cnc2ccccc2c1=O`, the fluorescence fold increase is 1.03 (inactive).

In the case of `Clc1ccc(Cc2nnc(-c3cccs3)o2)cc1`, the fluorescence fold increase was 1.11 (inactive). In the case of `Cc1cc(NC(=O)c2cc(-c3cccs3)on2)nn1Cc1ccc(Cl)cc1` it was 2.04 (active).

Take `CCN(c1ccccc1)S(=O)(=O)c1cccc(C(=O)O)c1`: the fluorescence fold increase was 0.98 (inactive).
